PubChem BioAssay AID1469 (National Center for Advancing Translational Sciences (NCATS), 2008)
The campaign covered roughly 280,000 compounds. About 180 (0.064%) were called active. The sample holds actives, similar compounds and a random draw of the others, so the mix is not that of the screen. Calls come from the whole dose curve; as a rule, active = well fitted inhibition curve with a large enough effect; inconclusive = small, poorly fitted or top-dose-only effect, or effect the other way; inactive = flat fitted curve, though single readings scatter.

Each molecule was assayed against Thyroid hormone receptor beta (Homo sapiens) (UniProt P10828) (assay: qHTS for Inhibitors of the Interaction of Thyroid Hormone Receptor and Steroid Receptor Coregulator 2). Details: TRbeta-SRC2 peptide binding, fluorescence polarization, receptor liganded with 1 µM T3; series mostly up to 106 µM; activity change, negative = inhibition: at the top concentration.
Summary of the method: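 Binding of a 20-amino-acid Texas Red SRC2 peptide (20 nM) to TRb ligand-binding domain (0.6 uM) with agonist T3 at 1 uM was followed by fluorescence polarization after a 5 hr room-temperature incubation.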
Note: nearly all actives have a fitted effect of over 50% in size.
Potency is the fitted concentration of half-maximal effect.
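Throughout, for activity change, negative = inhibition: plate controls were bound peptide for no effect and peptide without receptor for full effect.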

Sequence of Thyroid hormone receptor beta (Homo sapiens) (P10828 whole entry, looked up, the tested form may be a part): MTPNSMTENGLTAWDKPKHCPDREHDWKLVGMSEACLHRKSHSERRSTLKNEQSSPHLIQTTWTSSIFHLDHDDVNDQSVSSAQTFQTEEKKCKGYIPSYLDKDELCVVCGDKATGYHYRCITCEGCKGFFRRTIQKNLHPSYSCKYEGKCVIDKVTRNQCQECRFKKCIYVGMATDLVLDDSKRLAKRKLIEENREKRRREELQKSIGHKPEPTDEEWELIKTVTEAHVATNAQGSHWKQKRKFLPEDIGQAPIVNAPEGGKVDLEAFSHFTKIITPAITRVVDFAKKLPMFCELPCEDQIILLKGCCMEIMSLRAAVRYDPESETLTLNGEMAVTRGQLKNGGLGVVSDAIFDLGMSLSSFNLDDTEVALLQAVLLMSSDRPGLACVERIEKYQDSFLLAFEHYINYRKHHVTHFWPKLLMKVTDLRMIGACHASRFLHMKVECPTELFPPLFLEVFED

Compound	activity change, negative = inhibition	Potency
CC(=O)OC1=C(C(C)=O)N(Cc2ccccc2)S(=O)(=O)c2ccccc21	-0.701% (inactive)	–
Cc1ccccc1CNC(=O)CCCn1nc(C)c2sc3ccccc3c2c1=O	-0.387% (inactive)	–
COc1ccc(NC(=O)CSc2nc3ccccc3n2CC(=O)N2CCCCC2C)cc1 (configuration not stated)	-6.31% (inactive)	–
COc1ccccc1N1CCN(CCCNC(=O)c2cnn(-c3ccccc3Cl)c2C2CCN(C(=O)OC(C)(C)C)CC2)CC1	5.02% (inactive)	–
Cn1nc(-c2ccccc2)c(-c2ccccc2)c(C(=O)Nc2ccc(S(N)(=O)=O)cc2)c1=O	-7.69% (inactive)	–
CC(C)c1ccc(OCC(=O)N(Cc2ccc(N(C)C)cc2)C2CCS(=O)(=O)C2)cc1 (configuration not stated)	1.18% (inactive)	–
O=C(C1CCC(Cn2c(=O)c3sccc3n(Cc3ccccc3F)c2=O)CC1)N1CCCCC1 (configuration not stated)	4.55% (inactive)	–
COc1ccccc1N1CCN(C(CNC(=O)C(=O)NCc2ccc(C)cc2)c2cccnc2)CC1 (configuration not stated)	-1.91% (inactive)	–
CSc1ccc(C2C(C(=O)Nc3ccccc3)=C(C)Nc3nc4ccccc4n32)cc1 (configuration not stated)	-8.79% (inactive)	–
Cc1nc2nc(SCC(=O)N(Cc3ccccc3)C(C)C)nn2c(C)c1Cc1ccccc1Cl	6.02% (inactive)	–
CCOc1cccc2sc(N3CCN(C(=O)C4CC4)CC3)nc12	-14.1% (inactive)	–
CCOc1ccccc1NC(=O)Cn1c2ncccc2c(=O)n1-c1ccc(C)c(C)c1	-4.71% (inactive)	–
CCCC/C=C/CCCCO	2.76% [at 201 µM] (inactive)	–
COc1ccccc1Nc1c2c(nc3ccc(NC(=O)/C=C/c4cc(OC)c(OC)c(OC)c4)cc13)CCCC2	-2.02% (inactive)	–
CCOc1ccc(C2C(=O)N(C3CCCCC3)CC(=O)N2CCC2=CCCCC2)cc1OC (configuration not stated)	-5.28% (inactive)	–
CCOc1cccc(NC(=O)CSc2ncc(-c3ccc(Cl)cc3)[nH]2)c1	8.96% (inactive)	–
Cc1ccc(C)c(Nc2nnc(-c3ccc(C)c(S(=O)(=O)N4CCCCC4)c3)c3ccccc23)c1	-0.116% (inactive)	–
CC1=C(c2ccc(C)cc2)S(=O)(=O)NC1=NCCCN1CCN(c2cc(C)ccc2C)CC1	-0.687% (inactive)	–
Cc1ccc(N)c(S(=O)(=O)O)c1	2.84% [at 201 µM] (inactive)	–
COc1cccc(CNC(=O)CCC(=O)N2CC3CCCN3c3ccccc32)c1 (configuration not stated)	3.45% (inactive)	–
COc1ccc(C2=NC(c3ccncc3)=Nc3ccc(Br)cc3N2)cc1	-4.88% (inactive)	–
CCOC(=O)Cn1c(=O)n(-c2ccccc2OC)c2nc(-c3cccc(F)c3)nc(C(N)=O)c21	4.92% (inactive)	–

Compound	activity change, negative = inhibition	Potency
COc1ccc(CCNC(=O)CCCCn2c(=O)c3ccccc3n(Cc3ccccc3)c2=O)cc1OC	3.43% (inactive)	–
CCc1c(C(=O)O)c(=O)cnn1-c1ccc(Cl)cc1	-9.72% [at 201 µM] (inactive)	–
COc1ccc(C2Sc3ccccc3NC3=C2C(=O)c2ccccc23)c(OC)c1OC (configuration not stated)	0.429% (inactive)	–
CC(C)c1ccc(C2CC(=O)N3CN(C4CCCCC4)CSC3=C2C#N)cc1 (configuration not stated)	-3.24% (inactive)	–
O=C(Nc1nc2c(s1)CCCC2)c1ccccc1F	-5.58% (inactive)	–
O=C(Nc1cc(Cl)cc(Cl)c1)c1ccc2c(c1)N(Cc1cccc(Cl)c1)C(=O)c1ccccc1S2=O (configuration not stated)	-0.837% (inactive)	–
CSc1ccc(CCNC(=O)c2cc(C)nc3c2c(C)nn3-c2cccc(F)c2)cc1	6.29% (inactive)	–
CCCOc1ccc(N/C=C/C(=O)C(C)(C)C)cc1	4.71% (inactive)	–
Cc1ccc(OCC(=O)Nc2ccc(Cl)c(-c3nc4ccccc4[nH]3)c2)cc1C	11.7% (inactive)	–
CCN(CC)c1ccc(NC(=O)CN2CCN(CC(=O)Nc3ccc(Cl)cc3)CC2)cc1	0.686% (inactive)	–
O=C(Nc1c(C(=O)N2CCN(c3ccc(F)cc3)CC2)oc2ccccc12)c1ccco1	5.17% (inactive)	–
O=C1CSC2(C(=O)N(Cc3ccccc3)c3ccccc32)N1c1cccc(F)c1 (configuration not stated)	3.71% (inactive)	–
CCOc1ccc(C(=O)/C=C/c2cn(CC(O)CN3CCCCCC3)c3ccccc23)cc1 (configuration not stated)	-2.38% (inactive)	–
CCOc1ccc(OCC)c(NC(=O)CN(c2ccc(C)cc2)S(=O)(=O)c2c(C)n[nH]c2C)c1	-4.13% (inactive)	–
COc1ccc(N2CCN(c3cc(C)nc4nncn34)CC2)cc1	2.01% (inactive)	–
Cc1nc2ccn(Cc3cccs3)c(=O)c2cc1C(=O)NCc1ccc(Cl)cc1	-1.99% (inactive)	–
Cc1cc(=O)n(CC(=O)Nc2cccc([N+](=O)[O-])c2)c(-n2nc(C)cc2C)n1	3.16% (inactive)	–
Cc1cc(C)c(NC(=O)CN2C(=O)c3cccnc3Oc3ccc(Cl)cc32)c(C)c1	0.211% (inactive)	–
CCn1c(C)c(C)c2cc(C(=O)NCCc3cc(OC)ccc3OC)ccc21	-5.66% (inactive)	–
CCOc1ccc(N(Cc2ccccc2)C(=O)c2nc(S(C)(=O)=O)ncc2Cl)cc1	-7.22% (inactive)	–
CSc1ccccc1NC(=O)CCS(=O)(=O)c1nc(-c2cccs2)cc(C(F)(F)F)n1	-1.72% (inactive)	–
COc1ccc2c(c1)Cc1sc(NC(=O)c3ccccc3Br)nc1-2	1.79% (inactive)	–

Compound	activity change, negative = inhibition	Potency
CCN(CCCNC(=O)c1ccc(Sc2ccc(C)cc2)c(NC(C)=O)c1)c1cccc(C)c1	-0.569% (inactive)	–
CCOC(=O)c1oc2ccc(S(=O)(=O)n3nc(-c4ccccc4OC)cc3N)cc2c1C	-12.1% (inactive)	–
O=C(C1CCCN(S(=O)(=O)c2cccc3nonc23)C1)N1CCN(c2ccccc2F)CC1 (configuration not stated)	-9.58% (inactive)	–
COc1ccc(OCCCn2c(C)nc3cc(C)c(C)cc32)cc1	-2.57% (inactive)	–
COc1ccc(Cl)cc1NC(=O)c1sc2nc3c(cc2c1N)CN(C)CC3	0.478% (inactive)	–
CCOCCCNC(=O)c1c(NC(=O)Cc2coc3ccc(C)cc23)sc2c1CCC2	-6.01% [at 53 µM] (inactive)	–
CCC(C(=O)Nc1cc(OC)ccc1OC)n1c(=O)c(C(F)(F)F)nc2ccccc21 (configuration not stated)	-2.12% (inactive)	–
CC1(C)C(=O)N(Cl)C(=O)N1Cl	4.76% [at 201 µM] (inactive)	–
COc1ccc(CCNC(=O)c2nn(C)c3c2CSc2ccccc2-3)cc1OC	-1.01% (inactive)	–
COc1ccc(-c2cc(NCc3ccc(F)cc3)n3cnnc3n2)cc1	2.27% (inactive)	–
CC1CCN(S(=O)(=O)c2ccc3c(ccn3CCC(=O)NCc3ccc(N(C)C)cc3)c2)CC1	5.16% (inactive)	–
COCCOC(=O)c1sc(=S)n(CCOC)c1N	–	39.8 µM (active)
Clc1nc(Cl)c(Cl)c(Cl)c1Cl	2.91% [at 201 µM] (inactive)	–
COc1cccc(-c2cc(C(=O)Nc3ccc(C)cc3)[nH]n2)c1	-2.44% (inactive)	–
Cc1cccc(NC(=O)CN(c2ccc(C(C)C)cc2)S(=O)(=O)c2c(C)nn(C)c2C)c1C	1.49% (inactive)	–
CCOC(=O)c1ccc(NC(=O)c2c(NCc3cccs3)sc3c2CCCC3)cc1	2.18% (inactive)	–
O=C(/C=C/c1ccccc1[N+](=O)[O-])NCC1CCCO1 (configuration not stated)	1.44% (inactive)	–
OCCC(F)(F)C(F)(F)C(F)(F)C(F)(F)C(F)(F)C(F)(F)C(F)(F)C(F)(F)F	1.78% [at 201 µM] (inactive)	–
CCOc1ccc(-c2cc(C)n3nc(C(=O)Nc4ccc(C)c(C)c4)cc3n2)cc1	3.95% (inactive)	–
CCCS(=O)(=O)c1c(Nc2ccccc2C)sc(C(=O)c2ccccc2)c1N	-0.894% (inactive)	–
COc1cccc(-c2nc(CS(=O)(=O)CC(=O)N3CCN(c4cc(C)ccc4C)CC3)c(C)o2)c1	3.54% (inactive)	–
Cc1nnc(NC(=O)CSc2nc3c([nH]c4ccccc43)c(=O)n2-c2cccc(Cl)c2)s1	6.72% (inactive)	–

Compound	activity change, negative = inhibition	Potency
Cc1nc2nc(NCc3cccc(Br)c3)[nH]n2c(=O)c1Cc1ccccc1	-7.16% (inactive)	–
CCN(CC)CCNc1ncnc2c1cnn2-c1cc(Cl)ccc1C	8.58% (inactive)	–
COc1ccc(N=C(C)c2sc3ccccc3c2O)cc1	1.68% (inactive)	–
COc1ccc(-c2nc(C)c(CCNC(=O)c3ccc(C(F)(F)F)cc3)s2)cc1OC	0.0329% (inactive)	–
Cc1cccc(NC(c2cccc(F)c2)c2ccc3ccc(C)nc3c2O)n1 (configuration not stated)	0.0507% (inactive)	–
Cc1ccccc1CS(=O)(=O)CC1Nc2ccc(C(=O)NCc3ccc(Cl)cc3)cc2NC1=O (configuration not stated)	-3.54% (inactive)	–
C[Si](C)(C)N[Si](C)(C)C	2.92% [at 201 µM] (inactive)	–
Cc1cc(C)c(N)c(Cl)c1	2.23% [at 201 µM] (inactive)	–
COc1cccc(Cn2c(SCc3ccc(C(=O)N4CCC(C)CC4)cc3)nc3ccncc32)c1	3.21% (inactive)	–
COc1ccc(NS(=O)(=O)c2cc3c4c(c2)CC(=O)N4CCC3)cc1Cl	5.52% (inactive)	–
CC(C)Cn1c(-c2ccc(S(=O)(=O)N3CCOCC3)cc2)csc1=Nc1cc(Cl)ccc1Cl	7.76% (inactive)	–
CC(C)CCCCCOC(=O)CS	3.95% [at 201 µM] (inactive)	–
O=C(CSc1nccn1-c1ccc(F)cc1)Nc1cccc2ccccc12	-1.67% (inactive)	–
CCCCCCCCCCCCCCCC	3.03% [at 201 µM] (inactive)	–
COc1ccccc1-c1noc(CSc2nnc(-c3ccccc3)n2-c2ccc(C)c(C)c2)n1	10.2% (inactive)	–
Cc1ccc(NC(=O)c2nc(S(=O)(=O)Cc3cccc(C)c3)ncc2Cl)cc1	-0.903% (inactive)	–
O=C(c1cnn(-c2ccc(F)cc2)c1-n1cccc1)N1CCN(c2ccc(F)cc2)CC1	-0.53% (inactive)	–
COC(=O)c1ccc(NC(=O)CSc2n[nH]c(-c3ccccc3)n2)cc1	1.11% (inactive)	–
CCN(CC)S(=O)(=O)c1nnc(NC(=O)COc2ccccc2Cl)s1	6.08% (inactive)	–
CCc1cccc(NC(=O)CN(C)S(=O)(=O)c2ccc3[nH]c4c(c3c2)CCCC4)c1	-2.3% (inactive)	–
CCn1cc(C(=O)N2CCN(c3cc(C)ccc3C)CC2)c(=O)c2cc(S(=O)(=O)N(C)C3CCCCC3)ccc21	1.74% (inactive)	–
Cc1cccc(N2CCN(c3ccc(C(=O)O)cc3NC(=O)c3ccccc3F)CC2C)c1 (configuration not stated)	-2.14% (inactive)	–

Compound	activity change, negative = inhibition	Potency
CCc1ccccc1NC(=O)Cc1ccc(NC(=O)N2CCCCc3ccccc32)cc1	-8.69% (inactive)	–
Cc1ccc(Nc2c(-c3ccc(N(C)C)cc3)nc3nc[nH]n23)cc1	2.09% (inactive)	–
O=C(/C=C/Nc1ccccc1OC(F)(F)F)C(F)(F)F	5.17% (inactive)	–
O=C(NCc1ccc(F)cc1)c1ccc2nc(N3CCCCC3)sc2c1	3.71% (inactive)	–
COc1ccc(CNC(=O)c2ccc(NC(=O)N3CC4CCCN4c4ccccc43)cc2)cc1 (configuration not stated)	-4.18% (inactive)	–
CC(=O)c1ccc(NC(=O)CSc2nc(-c3ccccc3F)nc3c2c(=O)n(C)c(=O)n3C)cc1	-4.48% (inactive)	–
CCOc1cc(-c2nnc(SCC(=O)NC3CCCCC3)nc2-c2ccc(OC)c(OCC)c2)ccc1OC	1.75% (inactive)	–
Cc1ccc(C2C=C(c3ccc(Cl)cc3)Nc3nc(NC(=O)CCC(=O)O)nn32)cc1 (configuration not stated)	7.02% (inactive)	–
Cc1ccc(Nc2nnc(-c3ccc(C)c(S(=O)(=O)N4CCCCC4)c3)c3ccccc23)cc1	-3.05% (inactive)	–
CN1CCN(c2oc(-c3ccc(COc4ccc(Cl)cc4)o3)nc2C#N)CC1	-3.91% (inactive)	–
COc1ccc(N2CCN(C(=O)C3CCCN(C(=O)c4cc5sccc5n4C)C3)CC2)cc1 (configuration not stated)	-10.4% (inactive)	–
Cc1ccc2onc(CC(=O)N3CCN(c4ccc(Cl)cc4)CC3)c2c1	-4.05% (inactive)	–
CCOc1cc(C2C(C(=O)OC)=C(C)NC3=C2C(=O)c2ccccc23)ccc1O (configuration not stated)	11% (inactive)	–
O=C(NCCCN1CCN(c2cccc(Cl)c2)CC1)c1nnc(Cc2ccc(F)cc2Cl)o1	5.2% (inactive)	–
CCOC(=O)c1c(N)sc(C(C)=O)c1C	0.0277% (inactive)	–
CCOC(=O)c1c(C)oc2nc(C)nc(N(CC(C)C)CC(C)C)c12	-1.94% (inactive)	–
Cc1cccc(OCCSc2nc3ccccc3n2CC(=O)N2CCCCC2)c1C	-1.35% (inactive)	–
Cc1cccc(N2CCN(C(=O)c3cc4c(=O)oc5ccccc5c4s3)CC2C)c1 (configuration not stated)	-3.7% (inactive)	–
Cc1ccccc1OCc1ccc(-c2nc(C#N)c(N3CCCCC3)o2)o1	0.495% (inactive)	–
